# Data as given in PubChem BioAssay (NCI).
# Compounds without any hit were thinned out: in the full panel of roughly 83,000, 20% have a hit.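 Testing used 96-well plates and a 48-hour single-concentration exposure. Example: -40 means 40% of the starting cells died.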 The source made the active and inactive calls. Rule for the calls: active = growth percent below 10; inactive = the rest.
# System: KM12 colon
# Assay: NCI-60 one-dose screen, 48 h (100 = growth as untreated, 0 = no growth, -100 = all killed)
# Conditions: 10 µM unless noted
row,SMILES,growth
1,O=C1NCC2CCCC1C2 (stereo not drawn),107% (inactive)
2,Cc1cc(CO)c(O)c(CO)c1,107% (inactive)
3,C#CC(O)c1ccccc1 (stereo not drawn),107% (inactive)
4,COc1ccc(Br)c(C=O)c1,93.7% (inactive)
5,COC(c1ccc2c(c1)OCO2)C(C)Br (stereo not drawn),93.5% (inactive)
6,O=C(O)c1ccccc1Cc1ccc2c(c1)CCCC2,113% (inactive)
7,O=[N+]([O-])c1ccc(-c2nc(N(CCO)CCO)c3ccccc3n2)o1,-29.1% (active)
8,O=Cc1ccc(Cl)c(Cl)c1,113% (inactive)
9,CCC(C)C1CCC(O)CC1 (stereo not drawn),105% (inactive)
10,CC(C)c1ncc([N+](=O)[O-])n1C,111% (inactive)
11,COc1ccc(/C=C\C(=O)/C=C/c2ccc(OC)cc2)cc1,4.59% (active)
12,Nc1cc2c(cc1Cl)C(=O)c1ccccc1C2=O,28.8% (inactive)
13,Cc1ccc(Cc2ccc(C)cc2)cc1,99.4% (inactive)
14,CCOC(=O)c1c[nH][nH]c1=O,111% (inactive)
15,O=c1[nH]c(=O)c2cc(Cl)cc(Cl)c2[nH]1,106% (inactive)
16,CC(=O)c1cc(O)ccc1O,116% (inactive)
17,Nc1ccn(C2CC(N)C(CO)O2)c(=O)n1 (stereo not drawn),97.4% (inactive)

row,SMILES,growth
1,CNc1ccccc1C(N)=O,101% (inactive)
2,CCOC(=O)C(C#N)=C1CCN(C)CC1,97.7% (inactive)
3,NNC(=O)c1ccccc1N,105% (inactive)
4,COC(CCCl)c1ccc(Cl)cc1 (stereo not drawn),102% (inactive)
5,C=CCC(OC(C)=O)c1ccc(OC)c(OC)c1 (stereo not drawn),99% (inactive)
6,COc1ccc(C2CCCCC2=O)cc1 (stereo not drawn),112% (inactive)
7,O=[N+]([O-])c1c(Cl)ncnc1Cl,102% (inactive)
8,CCN(CC)c1ccc2nc3ccc(N=Nc4ccc(N(C)C)cc4)cc3[n+](-c3ccccc3)c2c1,-64.3% (active)
9,c1ccc2[nH]c(Cc3nc4ccccc4[nH]3)nc2c1,97.6% (inactive)
10,CC1=CC(=Nc2ccc(N(C)C)cc2)C=C(C)C1=O,87.5% (inactive)
11,N#CCCN1C(=O)CCC1C(=O)O (stereo not drawn),103% (inactive)
12,O=C(O)Cc1cccc2ccccc12,107% (inactive)
13,Cc1nc(C)c(C(=O)O)cc1C(=O)O,117% (inactive)
14,Clc1ccc(/C=C/c2ccccn2)cc1,89.8% (inactive)
15,CCNc1ncnc2[nH]ncc12,103% (inactive)
16,CC12CCC3c4ccc(O)cc4CCC3C1CCC2=O (stereo not drawn),109% (inactive)
